Cav3 T inh: Cav3.2 calcium influx blockers – cell-based, Fluo-4 calcium fluorescence, FDSS, MLSMR library, primary screen; 4% of 100,000 active; B-score at 10 µM; Voltage-dependent T-type calcium channel subunit alpha-1H (Homo sapiens), O95180; Cav3.2-expressing cells; stronger effect = lower value;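 active = single-dose well whose peak fluorescence ratio is a statistical outlier from its plate by either plate-standardised score or position-corrected B-score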
CYP2C19 inhib: blockers of cytochrome P450 2C19 activity – biochemical, luminescence, ADME assay, primary screen | P33261 | 21% of 96,000 active | CYP2C19 Supersomes, luciferin-H EGE luminescence, 30 min | inhibition, % at 5 µM;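 active = CYP2C19 inhibition above a set limit at 5 µM in the primary screen, cut at about 50% in these data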
CYP2C9 inh: blockers of cytochrome P450 2C9 activity – biochemical, luminescence, ADME assay, primary screen. P11712. CYP2C9 Supersomes, luciferin-H conversion. inhibition, % at 5 µM. 20% of 96,000 active. AID 777, 2007;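 active = blocking of liver enzyme CYP2C9 beyond about 50% at 5 µM, limit read from the data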
Pyk2 oligo antag: antagonists of Pyk2 self-association, primary screen, Q293 cells, FERM NanoBiT luminescence, HTS. AID 1347419, 2020. z-score (the deposit names both 25 µM and 10 µM). Protein-tyrosine kinase 2-beta (Homo sapiens), Q14289. 0.83% of 99,000 active. stronger effect = lower value;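 active = Z-score of -3 or lower, scaled per plate to the spread of control and sample wells; inactive = z-score above -3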;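 note: negative z-score means lost luminescence so less FERM oligomerization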
Target sequence (Q14289 whole entry, looked up): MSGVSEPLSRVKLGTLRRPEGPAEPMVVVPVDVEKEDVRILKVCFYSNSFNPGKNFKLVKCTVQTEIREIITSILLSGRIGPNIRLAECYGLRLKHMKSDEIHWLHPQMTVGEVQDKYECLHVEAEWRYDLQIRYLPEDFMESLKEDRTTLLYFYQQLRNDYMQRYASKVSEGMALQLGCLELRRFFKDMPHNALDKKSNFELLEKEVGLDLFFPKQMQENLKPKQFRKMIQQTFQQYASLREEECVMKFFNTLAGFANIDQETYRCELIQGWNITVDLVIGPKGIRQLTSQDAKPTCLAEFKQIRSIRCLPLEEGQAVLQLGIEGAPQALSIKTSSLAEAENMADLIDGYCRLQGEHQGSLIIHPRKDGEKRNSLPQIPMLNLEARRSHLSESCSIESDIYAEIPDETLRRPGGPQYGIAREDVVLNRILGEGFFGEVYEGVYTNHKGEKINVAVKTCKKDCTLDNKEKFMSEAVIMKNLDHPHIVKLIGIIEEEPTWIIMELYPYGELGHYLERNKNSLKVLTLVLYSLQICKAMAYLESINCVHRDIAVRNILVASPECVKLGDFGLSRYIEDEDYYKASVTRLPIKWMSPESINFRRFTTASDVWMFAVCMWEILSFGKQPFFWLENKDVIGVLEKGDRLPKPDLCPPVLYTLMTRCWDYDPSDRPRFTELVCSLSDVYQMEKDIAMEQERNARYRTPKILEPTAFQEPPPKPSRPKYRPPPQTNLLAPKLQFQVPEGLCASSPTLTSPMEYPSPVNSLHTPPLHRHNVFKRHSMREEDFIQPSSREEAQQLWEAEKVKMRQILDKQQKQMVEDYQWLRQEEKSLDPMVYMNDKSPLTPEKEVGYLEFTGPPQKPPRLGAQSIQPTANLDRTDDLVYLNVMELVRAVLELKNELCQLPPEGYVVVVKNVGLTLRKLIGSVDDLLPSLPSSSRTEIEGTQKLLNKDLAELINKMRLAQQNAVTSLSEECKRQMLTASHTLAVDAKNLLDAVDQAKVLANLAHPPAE
CYP2C9 activ: human CYP2C9 activators, primary screen, biochemical, luminescence; Cytochrome P450 2C9 (Homo sapiens), P11712; recombinant CYP2C9, luciferin-H conversion; stronger effect = higher value; factor 1 = untreated enzyme, 0 = blocked; activation factor at 5 µM; 1.4% of 96,000 active;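 active = activation factor of 2 or more for CYP2C9 at a 5 µM dose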
CYP2C19 activ: human CYP2C19 activators, primary screen, biochemical, luminescence | 96,000 tested, under 10 active | activation factor at 5 µM | recombinant CYP2C19, luciferin-H EGE luminescence; stronger effect = higher value; 0 = fully inhibited enzyme, 1 = untreated enzyme | Cytochrome P450 2C19 (Homo sapiens), P33261;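 active = activation factor of at least 2 at 5 µM in the primary screen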
Of the large screens only hits and unclear results are named; the others gave an inactive call. Only some compounds are listed: those with a hit (about 27% of all), similar ones and a draw of the others.

COc1ccccc1NC(=O)c1nnn(Cc2ccccc2)c1NC(=O)C(F)(F)F	Cav3 T inh -7.74, CYP2C9 inh 71.0
O=C1c2ccccc2C(=O)N1Cc1nc2ccccc2c(=O)n1CCN1CCOCC1	none (no result: CYP2C19 inhib, CYP2C9 inh, CYP2C9 activ, CYP2C19 activ)
COc1ccc(NC(=O)C(=O)N/N=C/c2cc(C)n(-c3cccc(Cl)c3Cl)c2C)c(OC)c1	CYP2C19 inhib 72.3
CCn1c(SCC(=O)Nc2ccc(NC(C)=O)cc2)nnc1C1CC1	none
CCCS(=O)(=O)N1CCC(C(=O)N2CCc3ccccc3C2)CC1	none
COc1cc([N+](=O)[O-])ccc1N/C=C/C(=O)c1cccs1	none
CN(Cc1ccccc1)C(=O)CC(c1ccccc1)c1cc(Cl)ccc1O (configuration not stated)	CYP2C9 inh 75.9 (no result: Cav3 T inh)
C=C(C)C(=O)N1CC2(CC(c3cccc(NC(=O)CC(c4ccccc4)c4ccccc4)c3)=NO2)C[C@H]1C(N)=O (some centres not stated)	none (no result: CYP2C19 inhib, CYP2C9 inh, Pyk2 oligo antag, CYP2C9 activ, CYP2C19 activ)
O=C(NCc1ccc(Cl)cc1Cl)c1ccccn1	CYP2C19 inhib 99
CCOc1ccc(C2=NNC(c3cccs3)=Nc3ccc(OCC)cc32)cc1	CYP2C9 inh 53 (no result: Cav3 T inh, Pyk2 oligo antag)
COc1ccccc1N1CCN(C(=O)Cn2c(=O)[nH]c3ccsc3c2=O)CC1	none
O=S(=O)(c1ccccc1)N1CCN(c2cc(-c3ccccc3)nc3ncnn23)CC1	Pyk2 oligo antag -3.8
COC(=O)c1ccc(COC(=O)CNC(=O)c2ccco2)cc1	none
CCn1c(CNc2ccc(C(=O)O)cc2)nc2ccccc21	none
O=C(Nc1ccccc1Sc1ccccc1)C1CCCO1 (configuration not stated)	CYP2C19 inhib 69
O=[N+]([O-])c1ccccc1/C=C/C=N/n1c(-c2ccc(Cl)cc2)n[nH]c1=S	CYP2C9 inh 57.5
CC(=O)C1=C(C)N(Cc2ccco2)C(=O)C1(NC(=O)C1CCCCC1)C(F)(F)F (configuration not stated)	none
CCOC(=O)c1c(-c2ccsc2)csc1N	CYP2C19 inhib 62.6
COc1ccc(N2C(=O)C3CCCN3C2c2ccc(C)cc2)cc1 (configuration not stated)	none (no result: Pyk2 oligo antag)
CCOC(=O)c1sc(C)c2c1NC(C)(c1ccccc1)NC2=O (configuration not stated)	CYP2C9 inh 68
Cc1cc(/C=N/n2cnnc2)c(C)n1-c1ccc(OCc2ccc(Cl)cc2)cc1	none
O=C1CC(c2ccccc2)n2nc(NC(=O)C3CCCO3)nc2N1 (configuration not stated)	CYP2C19 inhib 91.0, CYP2C9 inh 79.2
CC(C)CC(=O)CN1C(=O)C2(OCCO2)c2ccccc21	none
COc1cc(Cl)c(C)cc1NC(=O)COc1cc(C)nc(C(C)C)n1	CYP2C9 inh 51
COC(=O)c1ccccc1NS(=O)(=O)c1cn(C)c(=O)n(C)c1=O	none (no result: Pyk2 oligo antag)
Cc1nn(-c2ccccc2)c2c1C1(C(=O)N(C)c3ccccc31)C(C#N)=C(N)O2 (configuration not stated)	CYP2C9 inh 56
CC(=O)c1cccc(N(CC(=O)Nc2ccc(F)cc2F)S(C)(=O)=O)c1	CYP2C19 inhib 76
CCSc1nnc(NC(=O)CSc2nnc(-c3c[nH]c4ccccc34)n2CC)s1	none (no result: Pyk2 oligo antag)
CCCCNC1C(CC)C(CCC)C(C#N)(C#N)C1(C#N)C#N (configuration not stated)	none
O=S(Cc1ccc(Br)cc1)Cc1nnc(SCc2ccc(Cl)cc2)n1-c1ccccc1 (configuration not stated)	CYP2C9 inh 52.2
COc1ccc(N2C(=O)CSC2c2ccc3c(c2)OCO3)cc1 (configuration not stated)	CYP2C19 inhib 89
O=C(Cc1n[nH]c(=O)c2ccccc12)OCC(=O)c1ccc2c(c1)OCCO2	CYP2C9 inh 66
O=c1c2[nH]c3cccc(Cl)c3c2ncn1Cc1ccncc1	CYP2C19 inhib 58, CYP2C9 inh 52
CCOC(=O)c1cc2oc(C(c3nnnn3C3CCCCC3)N3CCOCC3)cc2[nH]1 (configuration not stated)	Cav3 T inh -3.5 (no result: CYP2C19 inhib, CYP2C9 inh, CYP2C9 activ, CYP2C19 activ)
COc1ccc(CCNC(=O)C2CCN(S(=O)(=O)c3cccc4nsnc34)CC2)cc1OC	none
COc1cc(/C=N\NC(=O)c2ccc(Cn3nc([N+](=O)[O-])c(Cl)c3C)o2)ccc1O	CYP2C19 inhib 65 (no result: Cav3 T inh)
Clc1ccc(-c2nnc3sc(-c4ccc(Br)o4)nn23)c(Cl)c1	CYP2C19 inhib 57.6 (no result: Cav3 T inh)
CCOc1ccc(NC(=O)c2ccncc2)cc1	CYP2C19 inhib 73.0, CYP2C9 inh 72.7
COc1ccccc1NC(=O)CN1C(=O)C2(OCCCO2)c2ccccc21	CYP2C19 inhib 80.5, CYP2C9 inh 70.4
CCc1cc(OCCN2C(=O)NC(C)(C)C2=O)ccc1Cl	CYP2C19 inhib 74
O=C(Nc1ccncc1)c1ccc(NS(=O)(=O)c2cccc(F)c2)cc1	none (no result: Cav3 T inh, CYP2C19 inhib, CYP2C9 inh, CYP2C9 activ, CYP2C19 activ)
O=C(Oc1cccc2cccnc12)c1ccc(Br)o1	none
COc1ccc(S(=O)(=O)NCCSCc2cccc(C)c2)cc1Br	CYP2C9 activ 2.1
CCCSc1nnc(-c2c[nH]c3ccccc23)n1C	CYP2C19 inhib 76 (no result: Pyk2 oligo antag)
O=C(COc1ccccc1)NC(NC(=S)Nc1ccccc1O)C(Cl)(Cl)Cl (configuration not stated)	Cav3 T inh -7.9, CYP2C19 inhib 93, CYP2C9 inh 83
O=C(NCc1ccc2c(c1)OCO2)c1ccc(CN2CCOCC2)cc1	none
CS(=O)(=O)N1CCCC(C(=O)NCc2ccco2)C1 (configuration not stated)	none
O=C(Nc1ccc(Br)cc1)C1CCCN1S(=O)(=O)c1cccs1 (configuration not stated)	CYP2C19 inhib 96, CYP2C9 inh 90
COc1ccc(C2C3=C(CC(C)(C)CC3=O)Oc3ncn(Cc4ccco4)c(=N)c32)cc1 (configuration not stated)	none
CC(C)OC(=O)CSc1nnc(-c2ccccc2)n1N	CYP2C19 inhib 60
O=C(CSc1nc2ccccc2o1)NC(=O)NCc1ccccc1	Cav3 T inh -6.5
CCSc1nc2sc3c(c2c(=O)n1C1CCCCC1)CCN(C)C3	CYP2C19 inhib 71 (no result: Cav3 T inh)
CN(Cc1ccccc1)Cc1nc2c([nH]1)c(=O)n(C)c(=O)n2C	none (no result: CYP2C19 inhib, CYP2C9 inh, CYP2C9 activ, CYP2C19 activ)
CC1CCN(CCCn2c(=S)[nH]c3ccccc3c2=O)CC1	none
O=C(NCc1ccc2c(c1)OCO2)C1CCN(c2ncccn2)CC1	none
O/N=C/CCn1c(=S)sc2ccccc21	CYP2C9 activ 5.1
COc1ccc(-c2nnc(SCC(=O)NCc3ccco3)n2C)cc1	none
O=C(O)[C@H](CO)Nc1ncnc2sc3c(c12)CCC3	none (no result: Cav3 T inh)
COC(=O)c1ccc(NC(=O)NS(=O)(=O)c2ccc(C)cc2)cc1	none
Nc1nc2c(s1)CC(c1ccccc1)CC2 (configuration not stated)	CYP2C19 inhib 69
